Sampled rows, rich in hits. Any-hit rate of the full collection: about 3.4%.
GPR151 ag: activators of human GPR151, primary screen, cell-based, PathHunter beta-arrestin, luminescence; G-protein coupled receptor 151 (Homo sapiens), Q8TDV0; PathHunter beta-arrestin GPR151 cells; activation, % at 11.2 µM; 650,000 compounds, 1% hits; AID 1508602, 2020; in the data active = activation above about 4.9%;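 also: 0% = median of compound wells and 100% = cells with positive control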
MITF inh: MITF inhibitors, primary screen, biochemical, AlphaScreen, human; inhibition, % at 2.6 µM; 650,000 compounds, 0.91% hits; AlphaScreen MITF homodimerization, bead proximity signal; Microphthalmia-associated transcription factor (Homo sapiens), O75030; AID 1259374, 2018; in the data active = inhibition above about 50%;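 also: 0% = vehicle wells with protein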
Target sequence (O75030 whole entry, looked up): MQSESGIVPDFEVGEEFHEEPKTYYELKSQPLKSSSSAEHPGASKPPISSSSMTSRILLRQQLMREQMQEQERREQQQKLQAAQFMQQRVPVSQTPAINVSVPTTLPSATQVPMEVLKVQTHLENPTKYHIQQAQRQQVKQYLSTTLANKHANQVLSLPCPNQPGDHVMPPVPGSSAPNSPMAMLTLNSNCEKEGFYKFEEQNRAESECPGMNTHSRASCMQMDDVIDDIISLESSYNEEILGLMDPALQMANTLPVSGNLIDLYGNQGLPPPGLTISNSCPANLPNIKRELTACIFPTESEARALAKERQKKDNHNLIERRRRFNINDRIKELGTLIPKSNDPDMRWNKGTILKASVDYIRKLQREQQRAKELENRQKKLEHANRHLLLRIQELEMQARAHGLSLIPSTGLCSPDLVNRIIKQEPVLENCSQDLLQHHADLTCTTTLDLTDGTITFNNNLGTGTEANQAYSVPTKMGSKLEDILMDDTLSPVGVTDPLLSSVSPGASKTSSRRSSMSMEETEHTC
FBW7 act: FBW7 E3 ligase activators, primary screen, biochemical, AlphaScreen, human; F-box/WD repeat-containing protein 7 (Homo sapiens), Q969H0; AlphaScreen FBW7–phospho-cyclin E peptide binding, activator screen; normalized activity (activation), % at 26.1 µM; 650,000 compounds, 0.13% hits; AID 1259310, 2017; in the data active = normalized activity above about 1.9%;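 also: purified mutant Fbw7 with reduced substrate affinity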
TEAD-YAP inh: TEAD-YAP interaction inhibition, primary screen, TEAD-YAP interaction inhibitor project, luminescence, HEK-TIYL cells. TEAD-Gal4/YAP UAS-luciferase luminescence. inhibition, % at 9.12 µM. 640,000 compounds, 1.4% hits; in the data active = inhibition above about 32%;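 also: 0% = median of test compound wells and 100% = reference inhibitor wells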
GPR151 confirm: GPR151 activators, triplicate retest, confirmation, cell-based, PathHunter beta-arrestin, luminescence | shares compounds with GPR151 ag | GPR151 PathHunter beta-arrestin cells, 90 min; % of EA-reagent control over plate median | 6,700 tested, under 10 active | AID 1508609, 2020 | activation, % at 11.2 µM;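 active = mean percent activation across replicates above the confirmation screen cutoff of 4.91%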
GPR119 counter: GPR119 activators in beta-arrestin cells, counter-screen for GPR151 activator project, cell-based, PathHunter beta-arrestin, luminescence, triplicate | shares compounds with GPR151 ag | 90 min; 0 = compound-well median, 100 = enzyme-acceptor control | activation, % at 11.2 µM | 6,700 compounds, 0.3% hits | AID 1508611, 2020;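 active = mean percent activation in the counterscreen above 29.09%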;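 also: counterscreen on off-target GPR119 to flag nonselective hits from the GPR151 activator screen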
The depositor's hits bear a star; . = no result given.

SMILES	GPR151 ag	MITF inh	FBW7 act	TEAD-YAP inh	GPR151 confirm	GPR119 counter
COc1ccccc1-n1nc(C(=O)Nc2ccc(Cl)cn2)c2ccccc2c1=O	7.6*	12	0	5	0	4
Cc1n[nH]c(=S)n1/N=C/c1ccc(F)cc1	5.4*	3	0	10	-2	-15
O=C(Nc1cccnc1)c1cc2n(n1)C(C(F)(F)F)CC(c1ccc(Br)cc1)N2 (stereo unspecified)	-1	3	0	-5	.	.
COc1ccc(S(=O)(=O)Nc2ccc(-c3cn4ccsc4n3)cc2)cc1C	13*	6	0	7	1	9
O=C(Nc1ccccc1C(=O)c1ccccc1)c1ccc(Nc2nc(-c3ccccc3)c3cc(Cl)ccc3n2)cc1	8.5*	-3	0	-1	1	16
Cc1cccc(Nc2ccc3c(cnn3-c3cccc(C(=O)NCCN4CCOCC4)c3)c2)c1Cl	-1	5	0	3	.	.
O=Cc1cc2ccccc2nc1N1CCOCC1	-1	0	0	6	.	.
CCOC(=O)COc1ccc(S(=O)(=O)NC(C)CC)cc1 (stereo unspecified)	5.3*	-4	0	4	0	9
COc1ccccc1NS(=O)(=O)c1ccc(Cl)c(C(=O)Nc2ccc(Cl)cc2)c1	9.6*	6	0	9	0	-8
O=C(CSc1cccc2cccnc12)N1CCCCC1	0	-8	0	-19	.	.
NC(=O)c1ccc2cnn(-c3ccc(F)cc3)c2c1	0	-4	0	4	.	.
Cc1[nH]c2ccccc2c1C(Nc1nccs1)c1ccc(F)cc1 (stereo unspecified)	0	4	0	-28	.	.
N#Cc1c(NC(=O)c2nn3c(C(F)(F)F)cc(-c4cccs4)nc3c2Cl)sc2c1CCCC2	9.2*	-3	0	-1	1	20
CC1CCCCN1CCNC(=O)c1ccc(Cn2c(=S)[nH]c3ccccc3c2=O)cc1 (stereo unspecified)	-1	0	0	13	.	.
CCn1nc(C)c(CNCc2cn[nH]c2-c2ccc(OC)c(F)c2)c1C	5.4*	10	0	7	0	-5
CC(C)CS(=O)(=O)Nc1ccc2c(c1)N(C(=O)c1cccs1)CC2	0	6	0	-2	.	.
CN(C)C(=O)NC(NC(=S)Nc1ccc([N+](=O)[O-])cc1)C(Cl)(Cl)Cl (stereo unspecified)	0	8	-1	4	.	.
CC(Sc1nncs1)C(=O)NC(C)c1ccccc1 (stereo unspecified)	5.2*	-5	0	-2	1	-5
CCc1cc(N2CCN(C)CC2)n2nc3nc(C)cc(C)c3c2n1	7.2*	-4	0	-12	1	11
CC1(C)Oc2ccc(C(=O)N3CCCCC3)cc2N(CC(=O)N2CCCC2)C1=O	-1	4	0	-7	.	.
CCCn1nnnc1SCC(=O)NNC(=O)c1ccco1	0	-7	0	1	.	.
CC(C)c1ccc(NC(=O)CSc2nc3cc4c(cc3c(=O)n2CCC2=CCCCC2)OCO4)cc1	5.9*	-4	0	4	-1	7
Cn1c(SCC(=O)Nc2ccccc2O)nnc1-c1ccccc1	-1	3	0	-16	.	.
O=C1OC(c2ccc(Br)o2)=N/C1=C\c1ccccc1Cl	-1	9	0	1	.	.
CC(C)N(Cc1nc(-c2ccccc2)no1)C(=O)CN1C(=O)c2ccccc2C1=O	0	1	0	-3	.	.
SMILES	GPR151 ag	MITF inh	FBW7 act	TEAD-YAP inh	GPR151 confirm	GPR119 counter
CCOC(=O)c1ccccc1NC(=O)c1ccoc1C	1	11	0	7	.	.
O=[N+]([O-])c1ccc(Nc2ccc(O)cc2)c2nonc12	-1	9	0	6	.	.
Cc1cccc(NC(=O)COc2ccc(C)c(C)c2)c1	1	-4	0	-31	.	.
COc1ccc(C(=O)NCCS(=O)(=O)NCCCOC(C)C)cc1	5.2*	3	0	-2	-2	-15
CC1CN(C(=O)CCC(=O)N2CCN(c3ccccn3)CC2)c2ccccc2O1 (stereo unspecified)	6.1*	-7	0	-2	0	0
O=C(COc1ccccc1Br)NN=C1CCCCC1	9.7*	14	0	-2	-1	-6
Cc1c(C2C(C#N)=C(N)OC3=C2C(=O)CC(C)(C)C3)c(C)c([N+](=O)[O-])c(C)c1[N+](=O)[O-] (stereo unspecified)	2	-1	0	-2	.	.
COc1ccc2oc(C(=O)c3ccc(Cl)cc3)c(N)c2c1	0	14	1	-87	.	.
CCOc1ccc(-n2c(SCC(=O)Nc3ccc(CC)cc3)nc3n[nH]c(C)c3c2=N)cc1	5.3*	4	0	13	2	9
O=c1c2c(nc3nc(-c4ccccc4)[nH]n13)CCCC2	5.7*	4	0	9	-1	-8
O=C(NCCC1=CCCCC1)c1cccnc1SCc1ccccc1F	5.4*	2	0	-6	0	-4
O=C1CN(C(=O)COC(=O)Cc2coc3cc4c(cc23)CCC4)c2ccccc2N1	1	2	0	5	.	.
CCOC(=O)c1cc(C)sc1NC(=O)C1CC(C)=C(C)CC1C(=O)O (stereo unspecified)	-1	7	0	13	.	.
[O-][n+]1ccccc1SSc1cccc[n+]1[O-]	6.9*	1	0	96*	-1	-14
CCc1ccccc1NS(=O)(=O)c1ccc2oc(=O)ccc2c1	13*	8	0	8	0	7
COc1cccc(-c2cc(CC(=O)NCCC3=CCCCC3)no2)c1	6.1*	-7	0	-17	-1	-4
COc1ccc(NS(=O)(=O)c2cc3c(cc2C)N(C)CCO3)c(OC)c1	7.3*	12	0	7	1	2
Cc1csc(C(=O)O)c1NC(=O)c1ccc(F)cc1	1	-1	0	-2	.	.

Screening data from PubChem.
